Results taken from PubChem BioAssay (NCATS).
Values joined by “and” are separate entries in the source; they are usually repeats but may differ in a detail not shown here. Identical values can stand only once. Results filed as inconclusive are left out. Active and inactive are the calls of the source. Unless noted, calls follow the shape of the dose curve; as a rule, active = well fitted curve in the direction sought with a large enough effect; inconclusive = small, poorly fitted or top-dose-only effect, or another doubt; inactive = no such curve, though single readings can be large; an effect the other way counts as inactive or inconclusive.

Columns and labels:
[1] = Cell Viability - MRC5 (AID 434; calls by dose curve;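 also: potency is read from the fitted curve at half-maximal effect; potency reflects cytotoxicity seen as loss of intracellular ATP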); details: MRC5 lung fibroblast viability, qHTS
How it was run: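 MRC5 normal human lung fibroblasts, 1500 cells/well, exposed to compound for 40 hr at 37 C. Cellular ATP was read by CellTiter-Glo luminescence; data normalized to DMSO and 100 uM tamoxifen, with AC50 from Hill fits.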

[2] = Cell Viability - HUV-EC-C (AID 542); details: HUV-EC-C endothelial cell viability, qHTS; series mostly up to 92.2 µM; also: % is scaled to controls: 0 for no effect and ±100 for the full control effect; nearly all actives have a fitted effect of over 35% in size
How it was run: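 HUV-EC-C human vascular endothelial cells, 1000/well, exposed to compound for 40 hr at 37 °C in complete medium. Intracellular ATP was read by CellTiter-Glo luminescence. AC50 came from Hill-equation fits of concentration-response data.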

[3] = Cellular Toxicity (caspase-3) HepG2 (AID 654); details: HepG2 caspase-3 activation, luminescence; series mostly up to 92.2 µM;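 also: cells exposed to compound for 16 hours before reading; 0% = DMSO alone and 100% = caspase signal from 100 µM tamoxifen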
How it was run: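 HepG2 cells (1500/well) were treated 16 h at 37 °C in complete medium, then caspase 3/7 activity was read by Caspase-Glo luminescence. Data were normalized to DMSO and 100 uM tamoxifen; AC50 came from Hill-equation fits of qHTS concentration-response.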

[4] = Cellular Toxicity (caspase-3) HUV-EC-C (AID 656); details: HUV-EC-C cells, caspase-3 activation (apoptosis); series mostly up to 92.2 µM
How it was run: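 qHTS; HUV-EC-C, 1000 cells/well; 5 hr settle, 16 hr cmpd, 37°C; Caspase-Glo 3/7, 20 min RT; luminescence. Norm: DMSO = 0%, tamoxifen 100 uM = 100%. Hill-fit AC50.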

[5] = Cellular Toxicity (caspase-3) SHSY5Y (AID 657); details: SH-SY5Y caspase-3 activation; series mostly up to 91.7 µM
How it was run: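 qHTS, SH-SY5Y, 1500 cells/well, 5 h pre-incubation 37 °C; compound 16 h 37 °C; Caspase-Glo 3/7 1 h RT; luminescence. Norm.: DMSO = 0, 10 uM staurosporine = 100%. Hill fit → AC50.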

[6] = Cellular Toxicity (caspase-3) Mesangial (AID 660); details: mesangial cells, normalized: DMSO 0%, 100 µM tamoxifen 100%; series mostly up to 91.7 µM
How it was run: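 Human renal glomerular mesangial cells, 1000/well, 5 h at 37 C before 16 h compound treatment. Caspase-Glo 3/7 luminescence after 20 min; normalized to DMSO and 100 uM tamoxifen, AC50 from Hill fit.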

[7] = Cellular Toxicity (caspase-3) SK-N-SH (AID 661); details: SK-N-SH caspase-3 activation, qHTS, DMSO as zero, staurosporine as full; series mostly up to 91.7 µM
How it was run: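 Human SK-N-SH neuroblastoma cells, 1500/well, were exposed to compounds for 16 hours at 37 °C. Caspase-Glo 3/7 luminescence was normalized to DMSO (basal) and 10 uM staurosporine (100%), and AC50 came from a Hill fit.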

[8] = Cellular Toxicity (caspase-3) H-4-II-E (AID 663); details: H-4-II-E rat hepatoma; Potency: caspase-3 activation; series mostly up to 92.2 µM;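 also: cells exposed to compound for 16 hr before readout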
How it was run: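 Rat hepatoma H-4-II-E cells (1500/well) plated 5 hr, then exposed to compound titrations for 16 hr at 37 °C. Caspase-Glo 3/7 luminescence read after 20 min at RT; data normalized to DMSO and 100 uM tamoxifen, AC50 from Hill fits.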

[9] = Cellular Toxicity (caspase-3) N2a (AID 665); details: N2a cells, luminescence, normalized: DMSO 0%, 10 µM staurosporine 100%; series mostly up to 92.2 µM;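 also: compound exposure lasted 16 h at 37 °C before readout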
How it was run: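 Mouse N2a neuroblastoma cells, 1500 per well, treated 16 h at 37 °C in complete medium; caspase-3/7 activity by Caspase-Glo luminescence after 1 h. Normalized to DMSO and 10 uM staurosporine; AC50 from Hill fits.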

[10] = Cellular Toxicity (caspase-3) NIH 3T3 (AID 666); details: NIH 3T3 caspase-3 activation, apoptosis/toxicity, 0% DMSO, 100% is 100 µM tamoxifen; series mostly up to 92.2 µM;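 also: caspase signal read after 16 h compound exposure; 0% = DMSO basal and 100% = 100 µM tamoxifen stimulation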
How it was run: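 Mouse NIH 3T3 fibroblasts (1000/well) treated 16 h at 37 C; caspase-3/7 activity measured by Caspase-Glo 3/7 luminescence after 20 min. Normalized to DMSO and 100 uM tamoxifen; AC50 from Hill fits.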

[11] = Cellular Toxicity (caspase-3) Renal Proximal Tubule (AID 667); details: renal proximal tubule cells, primary cells freshly taken from rat; Potency: caspase-3 activation; series mostly up to 91.7 µM;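 also: cells exposed to compound for 16 hours at 37 °C before detection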
How it was run: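 AC50 derived by standard Hill fit of concentration-response data, normalized between DMSO basal and 10 uM staurosporine as 100% stimulation. Cells: primary rat kidney proximal tubule, 16 h treatment at 37 °C.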

[12] = MultiTox-Fluor Cytotoxicity Assay - LYMP1-001 - Dead Cells (AID 946); details: LYMP1-001 lymphoblastoid cells, dead-cell protease fluorescence; series mostly up to 92.2 µM;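 also: 0% = DMSO and 100% = tetraoctylammonium bromide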
How it was run: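 LYMP1-001 lymphoblastoid cells (2500/well) treated 16 h at 37 C. Dead-cell protease cleavage of bis-AAF-R110 read at Ex/Em 485/520. Normalized to DMSO and 15 uM tetraoctylammonium bromide; AC50 from Hill fits.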

[13] = MultiTox-Fluor Cytotoxicity Assay - LYMP1-003 - Dead Cells (AID 961); details: LYMP1-003 lymphoblastoid cells, dead-cell protease fluorescence; series mostly up to 92.2 µM;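 also: 0% = DMSO and 100% = tetraoctylammonium bromide; nearly all actives have a fitted effect of over 70% in size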
How it was run: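 LYMP1-003 human lymphoblastoid cells (2500/well) exposed to compound 16 h at 37 C in complete medium; dead-cell protease read with bis-AAF-R110 fluorescence (Ex/Em 485/520) after 60 min at room temperature. Normalized to DMSO and 15 uM tetraoctylammonium bromide; AC50 from Hill fit.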

[14] = MultiTox-Fluor Cytotoxicity Assay - LYMP1-003 - Live Cells (AID 962); details: LYMP1-003 lymphoblastoid cells, MultiTox-Fluor live-cell protease fluorescence; series mostly up to 92.2 µM;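 also: 0% = DMSO only and full loss = 92 µM tetraoctylammonium bromide; cytotoxic hits lower the live-cell protease signal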
How it was run: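 LYMP1-003 lymphoblastoid cells, 2500/well in complete medium, treated 16 h at 37 C; live-cell protease cleavage of GF-AFC read by fluorescence (Ex/Em 405/510) after 60 min reagent; AC50 from Hill fits of concentration-response.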

[15] = Cell Viability - LYMP1-003 - Assay at 24 hr (AID 963); details: LYMP1-003 lymphoblastoid cell viability; series mostly up to 92.2 µM;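 also: plate controls were DMSO only for no effect and tetraoctylammonium bromide positive control for full effect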
How it was run: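 Human lymphoblastoid LYMP1-003 cells, 2500/well, treated 24 h at 37 C in complete medium. Viability read as intracellular ATP by CellTiter-Glo luminescence after 30 min at room temperature; AC50 from Hill-equation fits of qHTS concentration-response.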

[16] = Cell Viability - LYMP1-002 - Assay at 24 hr (AID 993); details: LYMP1-002 lymphoblastoid cells viability; series mostly up to 92.2 µM; also: % is scaled to controls: 0 for no effect and ±100 for the full control effect
How it was run: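 Human lymphoblastoid LYMP1-002 cells (2500/well) treated 24 h at 37 °C; viability as intracellular ATP by CellTiter-Glo luminescence. Tetraoctylammonium bromide as positive control; AC50 from Hill-equation fits of qHTS concentration-response.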

[17] = qHTS Assay for Identification of Small Molecule Inducers of Hypoxia Response (AID 2120; active = well fitted curve in the direction sought with a large enough effect in the signal ratio, with a control signal flat, not every such curve was filed as active; the % refers to the signal ratio; also: 0% is about no effect); details: hypoxia response reporter cells, beta-lactamase ratio readout; series mostly up to 104 µM
How it was run: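 HRE-bla ME-180 cells in Opti-MEM with 0.5% dialyzed FBS, pre-plated 4-5 h, then compound titration for 17 h at 37 degrees Celsius. CCF4 loaded 2.5 h at room temperature; 460/530 nm ratio gave %Activity and AC50 for induction.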

[18] = biological target: Peroxisome proliferator-activated receptor alpha (Homo sapiens) (UniProt Q07869); assay: qHTS assay for small molecule agonists of the peroxisome proliferator-activated receptor alpha (PPARalpha) signaling pathway (AID 651778); details: PathHunter PPARalpha complementation, chemiluminescence, 6 h; max response: hits give high values; also: % of control where 0% means no effect
How it was run: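 Enzyme-fragment complementation assay in which ligand-bound PPARalpha translocates and forms an active enzyme that generates chemiluminescence. Cells were plated overnight, exposed to compound for 6 hr at 37 C, and then given detection reagent for 60 min at room temperature.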

[19] = qHTS assay for small molecule agonists of the antioxidant response element (ARE) signaling pathway measured by Nrf2-dependant transcriptional activity - cell viability counter screen (AID 720653; active = well fitted curve in the direction sought with a large enough effect in the repeat runs; an effect the other way counts as inactive or inconclusive; also: % is scaled to controls: 0 for no effect and ±100 for the full control effect); details: ARE-bla HepG2 viability, CellTiter-Glo ATP luminescence, 16 h; max response: hits give low values
How it was run: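 ARE-bla HepG2 cells treated with compounds for 16 h at 37C; this counter screen measures viability as intracellular ATP by CellTiter-Glo luminescence after 30 min at room temperature.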

[20] = qHTS assay for cell viability of the p53RE-bla HCT-116 cell line (AID 743292); details: p53RE-bla HCT-116 viability, ATP luminescence, 16 h; series mostly up to 95 µM; also: % is scaled to controls: 0 for no effect and ±100 for the full control effect; nearly all actives have a fitted effect of over 55% in size
How it was run: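 ATP-based luminescent viability (CellTiter-Glo, 30 min RT) after 16 h compound treatment at 37 C of p53RE-bla HCT-116 cells, seeded at 4,000 cells/well and rested 5 h before dosing.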

Peroxisome proliferator-activated receptor alpha (Homo sapiens), sequence (Q07869 whole entry, looked up, the tested form may be a part): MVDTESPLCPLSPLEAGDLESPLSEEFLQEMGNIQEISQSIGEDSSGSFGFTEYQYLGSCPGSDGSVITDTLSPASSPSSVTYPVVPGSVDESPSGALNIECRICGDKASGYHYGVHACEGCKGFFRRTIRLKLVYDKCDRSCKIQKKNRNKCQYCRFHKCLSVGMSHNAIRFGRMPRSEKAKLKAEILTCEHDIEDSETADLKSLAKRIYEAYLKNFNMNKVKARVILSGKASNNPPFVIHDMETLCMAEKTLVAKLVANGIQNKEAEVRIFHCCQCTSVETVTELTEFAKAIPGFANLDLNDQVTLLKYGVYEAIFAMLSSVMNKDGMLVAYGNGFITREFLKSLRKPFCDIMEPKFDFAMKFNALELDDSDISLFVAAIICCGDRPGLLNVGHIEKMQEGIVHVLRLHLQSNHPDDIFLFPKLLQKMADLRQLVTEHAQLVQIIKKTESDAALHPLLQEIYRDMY

Brc1ccc(-c2ccccc2)cc1
inactive: Potency [1] > 92 µM | Potency [2] | Potency [3] | Potency [4] | Potency [5] | outcome [6] | outcome [7] | Potency [8] | outcome [9] | outcome [10] | Potency [11] | Potency [12] | Potency [13] | Potency [14] | Potency [15] | Potency [16] | Potency [17] | max response [18] -2.37% | max response [19] -10.1% | Potency [20]

Nc1ccc(N=Nc2ccccc2)c(N)c1
inactive: Potency [1] > 92 µM | Potency [3] | Potency [4] | Potency [5] | outcome [6] | outcome [7] | Potency [8] | outcome [9] | Potency [11] | Potency [12] | Potency [13] | Potency [14] | Potency [15] | Potency [16] | Potency [17] | max response [18] -3.41% | max response [19] -16.9% | Potency [20]

C=CC1CO1 (stereo not drawn)
inactive: Potency [1] > 92 µM | Potency [2] | Potency [3] | Potency [4] | Potency [5] | outcome [6] | outcome [7] | Potency [8] | outcome [9] | outcome [10] | Potency [11] | Potency [12] | Potency [13] | Potency [14] | Potency [15] | Potency [16] | Potency [17] | max response [18] 1.5% | max response [19] -12.7% | Potency [20]

CCCCCCCCC1CO1 (stereo not drawn)
inactive: Potency [1] > 92 µM | Potency [2] | Potency [3] | Potency [4] | Potency [5] | outcome [6] | outcome [7] | Potency [8] | outcome [9] | outcome [10] | Potency [11] | Potency [12] | Potency [13] | Potency [14] | Potency [15] | Potency [16] | Potency [17] | max response [18] -3.27% | max response [19] 14.9% | Potency [20]

Cc1ccc(S(N)(=O)=O)cc1
inactive: Potency [1] > 92 µM | Potency [2] | Potency [3] | Potency [4] | Potency [5] | outcome [6] | outcome [7] | Potency [8] | outcome [9] | outcome [10] | Potency [11] | Potency [12] | Potency [13] | Potency [14] | Potency [15] | Potency [16] | Potency [17] | max response [18] -6.35% and -0.652% | max response [19] 3.25% and -8.35% | Potency [20]

NC(=O)c1ccc([N+](=O)[O-])cc1
inactive: Potency [1] > 92 µM | Potency [2] | Potency [3] | Potency [4] | Potency [5] | outcome [6] | outcome [7] | Potency [8] | outcome [9] | outcome [10] | Potency [11] | Potency [12] | Potency [13] | Potency [14] | Potency [15] | Potency [16] | Potency [17] | max response [18] -2.18% | max response [19] 5.8% | Potency [20]
